PubChem BioAssay (EPA / NIEHS)
Records with an inconclusive call do not appear. Active and inactive are the calls of the source. Rule for the calls, unless noted: active = hit-call score of the fitted dose curve at least 0.9, where 1 is the maximum; inconclusive = response in the unintended direction; inactive = score below 0.9.

Key:
[1] = CCTE_Harrill_HTTr_Apoptosis_MCF7: CCTE's 6-hour Apoptosis Assessment for the High-Throughput Transcriptomics (HTTr) Platform, in MCF-7 cells cultured in DMEM + 10% fetal bovine serum, Harrill Lab (AID 2284011; active = hit-call score of the fitted dose curve at least 0.9, where 1 is the maximum; inactive = score below 0.9)
Outline: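 Apoptosis in MCF-7 cells grown in DMEM with 10% fetal bovine serum was scored after a six hour exposure by high content imaging of caspase-3/7 activation (CellEvent Caspase 3/7 Green), with DMSO serving as negative control and baseline.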

[2] = molecular target: Nucleoli Translocation, AR (gene 367) (UniProt P10275); experiment: UPITT_HCI_U2OS_AR_TIF2_Nucleoli_Antagonist: University of Pittsburgh U2OS Androgen Receptor-Transcriptional Intermediary Factor 2 (AR-TIF2) Antagonism High Content Imaging Assay for Nucleoli Translocation (AID 2283997)
Chain of Nucleoli Translocation, AR (gene 367) (P10275 whole entry, looked up, the tested form may be a part): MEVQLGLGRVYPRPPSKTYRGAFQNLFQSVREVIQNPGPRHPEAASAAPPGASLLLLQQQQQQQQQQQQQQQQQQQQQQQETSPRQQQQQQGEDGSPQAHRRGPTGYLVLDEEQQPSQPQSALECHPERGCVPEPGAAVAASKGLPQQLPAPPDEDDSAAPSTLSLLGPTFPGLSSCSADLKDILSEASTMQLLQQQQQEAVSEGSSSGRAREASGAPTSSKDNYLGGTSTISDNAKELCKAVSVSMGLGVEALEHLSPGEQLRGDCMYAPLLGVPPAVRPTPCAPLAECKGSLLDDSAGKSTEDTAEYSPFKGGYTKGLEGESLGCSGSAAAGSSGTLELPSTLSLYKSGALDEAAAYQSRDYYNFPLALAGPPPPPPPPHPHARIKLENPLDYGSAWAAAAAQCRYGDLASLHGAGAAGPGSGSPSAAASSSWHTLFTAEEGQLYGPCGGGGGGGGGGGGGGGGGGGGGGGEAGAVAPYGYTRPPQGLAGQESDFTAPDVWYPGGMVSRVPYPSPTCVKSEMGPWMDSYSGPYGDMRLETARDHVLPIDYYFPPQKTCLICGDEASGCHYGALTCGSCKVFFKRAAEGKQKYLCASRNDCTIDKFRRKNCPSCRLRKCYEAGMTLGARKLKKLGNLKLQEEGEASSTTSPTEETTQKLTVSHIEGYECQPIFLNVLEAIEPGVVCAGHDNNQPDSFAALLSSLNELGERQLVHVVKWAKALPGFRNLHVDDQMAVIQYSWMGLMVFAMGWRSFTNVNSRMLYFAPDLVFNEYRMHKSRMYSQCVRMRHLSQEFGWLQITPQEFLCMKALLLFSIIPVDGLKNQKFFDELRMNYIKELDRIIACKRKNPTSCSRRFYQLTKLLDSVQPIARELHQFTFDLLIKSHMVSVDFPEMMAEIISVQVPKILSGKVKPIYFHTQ
Outline: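 Antagonism is read as loss of nucleolar AR-RFP signal relative to DHT, imaged in U2OS cells also carrying GFP-TIF2. Compounds screened at 20 uM final, 0.2% DMSO; primary actives retested in triplicate.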

[3] = molecular target: Nucleoli Translocation, AR (gene 367) (UniProt P10275); experiment: UPITT_HCI_U2OS_AR_TIF2_Nucleoli_Agonist: University of Pittsburgh U2OS Androgen Receptor-Transcriptional Intermediary Factor 2 (AR-TIF2) Agonism High Content Imaging Assay for Nucleoli Translocation (AID 2283998)
Outline: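 High-content images quantify nucleolar accumulation of RFP-fused AR in cells also expressing GFP-TIF2; the endpoint is fitted as signal gain versus DMSO controls across final concentrations of 0.195 to 50 uM.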

[4] = molecular target: Ratio of Nucleoli Translocation and Cytoplasm, AR (gene 367) (UniProt P10275); experiment: UPITT_HCI_U2OS_AR_TIF2_Nucleoli_Cytoplasm_Ratio_Antagonist: University of Pittsburgh U2OS Androgen Receptor-Transcriptional Intermediary Factor 2 (AR-TIF2) Antagonism High Content Imaging Assay for Ratio of Nucleoli Translocation and Cytoplasm (AID 2283999);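 note: antagonists lower the DHT-driven ratio of nucleolar to cytoplasmic red signal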
Chain of Ratio of Nucleoli Translocation and Cytoplasm, AR (gene 367) (P10275 whole entry, looked up): as the sequence (P10275 whole entry, looked up, the tested form may be a part) above
Outline: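 Compounds were added to U2OS cells carrying red-fluorescent AR and green-fluorescent TIF2, first at 20 uM, with hits confirmed in triplicate and titrated from 0.195 to 50 uM. Nucleolar versus cytoplasmic AR-RFP fluorescence was then quantified by imaging, with analysis relative to DHT.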

[5] = molecular target: Ratio of Nucleoli Translocation and Cytoplasm, AR (gene 367) (UniProt P10275); experiment: UPITT_HCI_U2OS_AR_TIF2_Nucleoli_Cytoplasm_Ratio_Agonist: University of Pittsburgh U2OS Androgen Receptor-Transcriptional Intermediary Factor 2 (AR-TIF2) Agonism High Content Imaging Assay for Ratio of Nucleoli Translocation and Cytoplasm (AID 2284000);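 note: hits raise the red nucleolar to cytoplasm ratio above vehicle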
Outline: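 Compounds tested at 20 uM final in primary screen (0.2% DMSO) and 0.195-50 uM final in dose-response (0.5% DMSO). Imaging of human U2OS cells bearing RFP-AR and GFP-TIF2; endpoint is nucleoli/cytoplasm red signal ratio, positive direction relative to DMSO.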

[6] = CCTE_Harrill_HTTr_Viability_MCF7: CCTE's 6-hour Cell Viability Assessment for the High-Throughput Transcriptomics (HTTr) Platform, in MCF-7 cells cultured in DMEM + 10% fetal bovine serum, Harrill Lab (AID 2284010; active = hit-call score of the fitted dose curve at least 0.9, where 1 is the maximum; inactive = score below 0.9)
Outline: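 Read-out is propidium iodide gain of signal by high-content imaging, reflecting membrane integrity loss. Measurements are taken 6 h after dosing, eight concentrations per chemical, with DMSO serving as baseline for bidirectional curve fitting.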

[7] = CCTE_Harrill_HTTr_CellCount_MCF7: CCTE's Cell Proliferation Assessment for the High-Throughput Transcriptomics (HTTr) Platform, Harrill Lab (AID 2284012);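 note: cells exposed to compound for six hours; intended direction is loss of nuclei count meaning fewer cells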
Outline: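 Cell count served as viability reporter: loss of Hoechst-stained nuclei, counted by high content imaging, marks decreased growth or survival. Exposure was 6 h in MCF-7 cells across eight concentrations, with DMSO as baseline.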

Measured: outcome

[Cl-].[Cl-].[Cl-].[Pr+3]
inactive: [1]

COP(=S)(OC)SCC(=O)N(C)C=O
inactive: all assays above
